Test results taken from PubChem BioAssay (NCATS).
Where “and” joins values, the source holds several entries; their conditions need not be identical. Identical values can stand only once. Records with an inconclusive call do not appear. Values without a mark were called inactive. Calls of active or inactive are those of the source. The call rests on the fitted dose curve.
Potency means the concentration at half of the fitted maximal effect.

Assay: Cell Viability - SK-N-SH (AID 435);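 further: compound exposure lasted 40 h at 37 °C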
Settings: SK-N-SH neuroblastoma cell viability qHTS
From the text: NIH Chemical Genomics Center [NCGC]
NIH Molecular Libraries Screening Centers Network [MLSCN]
National Institutes of Environmental Health Sciences [NIEHS]
National Toxicology Program [NTP]
We have developed a 1536-well cell-based assay for quantitative high throughput screening (qHTS) against a number of cell lines to determine in vitro cytotoxicity of small molecules. This particular assay uses the SK-N-SH cell line which is derived from human neuroblastoma.
NCGC Assay Protocol Summary:
The CellTiter-Glo luminescent cell viability assay (Promega) is a homogeneous method to measure the number of viable cells in culture. The end point readout of this assay is based on quantitation of intracellular ATP, an indicator of metabolic activity, using the luciferase reaction. Luciferase catalyzes the oxidation of beetle Luciferin to oxyluciferin and light in the presence of ATP. The luminescent signal is proportional to amount of ATP present.
Using the CellTiter-Glo luminescent cell viability assay, the amount of cellular ATP was measured in the SK-N-SH cell line with complete culture medium following compound treatment for 40 hours. The assay was performed in opaque white Kalypsys 1536-well plates. In the screen, tamoxifen and doxorubicin were used as positive controls. Library compounds were measured for their ability to cause acute toxicity in the cell line, as reflected by a decrease in intracellular ATP levels, in a concentration-dependent manner. Data were normalized to the controls for basal activity (DMSO only) and 100% inhibition (100 uM tamoxifen). AC50 values were determined from concentration-response data modeled with the standard Hill equation.
qHTS protocol fo CellTiter Glo SK-N-SH cellular assay
[Step] [Parameter] [Value] [Description]
1. Reagent; 5 uL; 1500 SK-N-SH cells/well
2. Time; 5 hr; 37 °C incubation
4. Controls; 23 nL; Tamoxifen 0.34 uM to 100 uM & Doxorubicin 0.02 nM to 100 uM
5. Time; 40 hr; 37 °C incubation
6. Reagent; 5 uL; CellTiter Glo reagent
7. Time; 20 min; Room Temperature
8. Detection; Luminescence; Viewlux plate reader
Keywords: cell viability, cytotoxicity, SK-N-SH cell line, luminescence, NTPHTS, NTPHTS_NCGC, NIEHS, EPA, DSSTox, MLSMR, MLSCN, NIH Roadmap, qHTS, NCGC
In the case of `O=[N+]([O-])c1ccccc1`, the Potency is reported as greater than 92 µM.
`CCCCCl` gave a Potency greater than 92 µM.
Molecule `CCCCCCCCOC(=O)c1ccccc1C(=O)OCCCCCCCC` has a Potency greater than 92 µM.
For `CC(C)Nc1ccc(Nc2ccccc2)cc1`, the Potency was 40.5 µM (active).
`ClCC1CO1` (centres undefined) showed a Potency greater than 92 µM.
Work on `ClC(Cl)(Cl)Cl` yielded a Potency greater than 92 µM.
For `NNC(N)=O`, the Potency was greater than 92 µM.
With `[O]=[Cr](=[O])([OH])[O][Cr](=[O])(=[O])[OH]` the Potency was 19.2 µM (active) and 17.1 µM (active) and 3.88 µM (active).
For `[O]=[Cd]`, the Potency was greater than 92 µM.
`COc1ccc2c(c1OC)C(=O)OC2C1c2cc3c(cc2CCN1C)OCO3` (centres undefined) showed a Potency greater than 92 µM.
Molecule `O=Cc1ccco1` has a Potency greater than 92 µM.
In the case of `O=C1C2CC=CCC2C(=O)N1SC(Cl)(Cl)Cl` (centres undefined), the Potency is reported as 27.7 µM (active) and 13.2 µM (active).
Molecule `Clc1ccccc1Cl` has a Potency greater than 92 µM.
For `C[C@H]1CC[C@@H]2[C@@H](C)[C@H]3[C@H](C[C@H]4[C@@H]5CC=C6CC(O[C@@H]7O[C@H](CO)[C@H](O)[C@H](O[C@@H]8O[C@H](CO)[C@@H](O)[C@H](O)[C@H]8O)[C@H]7O[C@H]7O[C@@H](C)[C@H](O)[C@@H](O)[C@H]7O)CC[C@]6(C)[C@H]5CC[C@]34C)N2C1` (some centres undefined), the Potency was 24.8 µM (active).
`O=C1C=CC(=O)C=C1` gave a Potency greater than 92 µM.
`O=C(O)C(Cl)(Cl)Cl` gave a Potency greater than 92 µM.
In the case of `[Cl-].[Cl-].[Hg+2]`, the Potency is reported as 16 µM (active).
Molecule `S=C=S` has a Potency greater than 92 µM.
`O=C1CCO1` gave a Potency greater than 92 µM.
Molecule `ClC=C(Cl)Cl` has a Potency greater than 92 µM.
`CC(C)CCON=O` showed a Potency greater than 92 µM.
With `O=CC=O` the Potency was greater than 92 µM.
For `O=[N+]([O-])c1ccc(F)c([N+](=O)[O-])c1`, the Potency was 45.7 µM (active).
Molecule `COC1=CC(=O)O[C@@H](/C=C/c2ccccc2)C1` has a Potency greater than 92 µM.
Molecule `CCOC(=O)c1ccccc1C(=O)OCC` has a Potency greater than 92 µM.
Work on `O=C/C=C/c1ccccc1` yielded a Potency greater than 92 µM.
`C[C@]12CCC(=O)C[C@@H]1CC[C@@H]1[C@@H]2CC[C@]2(C)[C@@H](O)CC[C@@H]12` gave a Potency greater than 92 µM.
With `C=CCN=C=S` the Potency was greater than 92 µM.
`CC(C)(C)c1cc(O)ccc1O` showed a Potency greater than 92 µM.
